Screens: PubChem, National Center for Advancing Translational Sciences (NCATS)
In the library only some 9% were active in any assay of this set; here they are far more common.
LMNA splice mod = LMNA splicing modulation | HeLa LMNA splicing GFP/RFP minigene ratio, 48 h | Potency, µM (highest dose often 46.1 µM), most hits filed as inhibitors | hit rate 0.01% among 200,000; active = well fitted inhibition curve with a large enough effect in the signal ratio, with a control signal flat, not every such curve was filed as active; inconclusive = small, poorly fitted or top-dose-only effect, or effect the other way, or a change in a side signal; the % refers to the signal ratio
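Read-out is the ratio of GFP to DsRed2 object intensity, acquired by 488 nm laser-scanning cytometry on HeLa lamin A-EGFP minigene reporter cells. Compound incubation 48 hrs at 37 °C in Opti-MEM with 2% FBS; DMSO 0.5% final.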
KinaseGlo FLuc = Kinase-Glo luciferase inhibition (counter-screen) | Kinase-Glo luciferase, ATP luminescence, 8 min | Potency, µM (doses to about 38.3 µM), hits mostly inhibitors | hit rate 0.28% among 200,000 | AID 1379; note: nearly all actives have a fitted effect of over 60% in size
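Luminescence was the read-out, taken after 8-minute incubation at ambient temperature. Luciferase turned over luciferin with 10 uM ATP in imidazole pH 7.2 buffer containing KCl, MgCl2, Tween 20 and BSA.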
ALDH1A1 block = blocks purified human ALDH1A1 activity; Potency, µM (titrated, usually from 75.3 µM), actives largely listed as inhibitors; Purified ALDH1A1, NADH fluorescence, propionaldehyde substrate; P00352; hit rate 7.3% among 220,000; active = well fitted inhibition curve with a large enough effect, not every such curve was filed as active; inconclusive = small, poorly fitted or top-dose-only effect, or another doubt; inactive = no such curve, though single readings can be large or run the other way
Target sequence (P00352 whole entry, looked up): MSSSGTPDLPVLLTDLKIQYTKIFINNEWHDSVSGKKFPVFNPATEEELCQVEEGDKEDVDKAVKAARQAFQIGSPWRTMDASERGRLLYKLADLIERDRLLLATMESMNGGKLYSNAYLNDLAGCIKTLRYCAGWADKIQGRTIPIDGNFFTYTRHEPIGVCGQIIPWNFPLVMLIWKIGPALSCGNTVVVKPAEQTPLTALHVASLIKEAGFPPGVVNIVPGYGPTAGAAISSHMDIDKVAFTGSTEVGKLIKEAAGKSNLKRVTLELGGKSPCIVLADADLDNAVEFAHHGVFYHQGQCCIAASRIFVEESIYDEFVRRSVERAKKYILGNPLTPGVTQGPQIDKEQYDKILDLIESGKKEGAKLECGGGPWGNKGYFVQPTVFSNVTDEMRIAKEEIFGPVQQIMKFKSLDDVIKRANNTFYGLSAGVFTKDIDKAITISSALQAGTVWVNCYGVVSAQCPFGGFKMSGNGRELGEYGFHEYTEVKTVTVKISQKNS
HTT ATP protect = protects HTT-Q103 PC12 cells, measured by ATP. PC12 HTT-Q103 induced, cytoprotection, ATP luminescence, 40 h. Potency, µM (top dose mostly 56.4 µM), hits mostly activators. hit rate 0.14% among 230,000. AID 1471; note: nearly all actives have a fitted effect of over 45% in size
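ATP quantification (ATPlite) reports survival of PC12 cells in which tebufenozide, 100 nM final, switches on Htt exon 1 with 103 glutamines linked to GFP; compounds are titrated.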
HPGD inh = HPGD (human) dehydrogenase inhibition. Potency, µM, most hits filed as inhibitors. hit rate 4.3% among 150,000. P15428. purified HPGD, NADH fluorescence kinetic, PGE2 substrate; active = well fitted inhibition curve with a large enough effect, not every such curve was filed as active; inconclusive = small, poorly fitted or top-dose-only effect, or another doubt; inactive = no such curve, though single readings can be large or run the other way
Target sequence (P15428 whole entry, looked up): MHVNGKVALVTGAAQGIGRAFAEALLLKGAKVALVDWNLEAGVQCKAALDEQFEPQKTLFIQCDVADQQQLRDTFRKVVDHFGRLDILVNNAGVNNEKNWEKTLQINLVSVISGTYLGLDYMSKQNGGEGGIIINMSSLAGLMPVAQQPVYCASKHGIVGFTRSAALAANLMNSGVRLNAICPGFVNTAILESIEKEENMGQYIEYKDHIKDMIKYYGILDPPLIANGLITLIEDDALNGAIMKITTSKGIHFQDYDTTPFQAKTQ
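NADH formation kinetics: reaction with 30 uM PGE2 and 1 mM NAD+ (final), 20 nM enzyme, Tris-HCl pH 8 with Tween 20, after 15 min compound preincubation at room temperature. Fluorescence change, last versus first of five reads.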
HTT aggregate = reduces HttQ103-GFP aggregates in PC12 cells; Potency, µM (titrated, usually from 46.1 µM), usual class: inhibitors; hit rate 1.1% among 220,000; PC12 HttQ103-GFP aggregates, Acumen cytometry, 40 h; note: nearly all actives have a fitted effect of over 60% in size
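Using laser scanning cytometry, GFP-positive aggregates were counted after lysis of PC12 cells induced with 100 nM tebufenozide to express HTT exon 1 Q103–GFP. Compounds were tested in titration.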
Large screens that a line does not name were inactive. Unless noted, calls come from the whole dose curve; as a rule, active = well fitted curve in the direction sought with a large enough effect; inconclusive = small, poorly fitted or top-dose-only effect, or another doubt; inactive = no such curve, though single readings can be large; an effect the other way counts as inactive or inconclusive.

c1ccc(CSCc2cn3ccccc3n2)cc1	none (no result: HPGD inh)
Cc1ccc(S(=O)(=O)NCC(=O)N2CCN(c3ccccc3F)CC2)cc1	LMNA splice mod inconclusive (no result: HTT ATP protect)
O=C(COC(=O)c1cc([N+](=O)[O-])ccc1NCCO)NCc1cccs1	ALDH1A1 block inconclusive (no result: HPGD inh)
O=C(c1cc(C(=O)c2ccco2)cc(C(=O)c2ccco2)c1)c1ccco1	ALDH1A1 block inconclusive
CN(C)CCCNc1ncc(C(F)(F)F)cc1Cl	LMNA splice mod inconclusive, HTT ATP protect inconclusive (no result: HPGD inh)
Cc1ccccc1-n1nnnc1Sc1nnnn1-c1ccccc1	LMNA splice mod inconclusive, ALDH1A1 block 25µM, HTT aggregate 14µM
Cc1ccc(C)n1-c1ccc(-c2ccn[nH]2)cc1	ALDH1A1 block inconclusive (no result: HPGD inh)
COc1ccc(-n2c(=O)c(-c3cc(F)cc(F)c3)nc3cnc(N4CCOCC4)nc32)cc1	ALDH1A1 block inconclusive (no result: KinaseGlo FLuc, HPGD inh, HTT aggregate)
COc1ccc(OC(=O)COc2ccc(C)cc2)cc1	LMNA splice mod inconclusive (no result: HPGD inh)
CCOC(=O)C1CCN(c2c(NCc3ccc(C(=O)NCCC(C)C)cc3)c(=O)c2=O)CC1	HPGD inh 3.5µM
CCOC(=O)c1c(-c2ccc(-c3ccccc3)cc2)csc1NC(=O)C1C2CCC(O2)C1C(=O)O (configuration not stated)	ALDH1A1 block inconclusive, HPGD inh 14µM
S=c1[nH]nc(COc2ccc(Cl)cc2)o1	ALDH1A1 block 3.5µM, HPGD inh inconclusive
CC(=O)Nc1ccc(NC(=O)COC(=O)c2ccco2)cc1	none (no result: LMNA splice mod, HPGD inh)
Cc1cccc(N(CC(=O)NCc2ccccc2)C(=O)Cn2nnc(-c3ccc(C)o3)n2)c1	none
Nn1c(=O)c2ccccc2n2c(SCc3ccccc3)nnc12	ALDH1A1 block 14µM
Cc1cc(C)c(NC(=O)CSc2nccn2C)c(C)c1	HPGD inh 6.31µM
COc1cc(NS(=O)(=O)c2ccc(NC(=O)COc3ccccc3C)cc2)nc(OC)n1	none
CSCCC(NS(=O)(=O)c1ccc2c(c1)oc(=O)n2C)C(=O)Nc1ccc(F)c(Cl)c1 (configuration not stated)	none (no result: KinaseGlo FLuc, ALDH1A1 block, HTT ATP protect, HPGD inh, HTT aggregate)
COc1ccc(Cn2cnc3c([N+](=O)[O-])c(C)c(C)cc32)cc1	none
Cc1ccc(NC(=O)COC(=O)c2ccc3c(c2)NC(=O)C2CCCN32)cc1 (configuration not stated)	ALDH1A1 block inconclusive
CCC(CO)NC(=O)c1ccc(-c2nn(C)c(=O)c3ccccc23)cc1 (configuration not stated)	HPGD inh 32µM
CCCCCC/C(C)=C1/SC(=S)NC1=O	ALDH1A1 block inconclusive, HPGD inh 13µM
O=C(NCc1ccco1)C1CCN(Cc2ccc(F)cc2)CC1	none
CC(C)NC(=S)NNc1nc2ccccc2s1	ALDH1A1 block 0.56µM (no result: HPGD inh)
C#CCOCCOCCOCCNc1nc(N2CCN(C(=O)Cn3cc(CCCN=C(N)N)nn3)CC2)nc(N2CCN(C(=O)Cn3cc(CCCN=C(N)N)nn3)CC2)n1	ALDH1A1 block inconclusive (no result: HTT ATP protect)
COc1ccc(NC(=S)NC(NC(=O)c2cccc3ccccc23)C(Cl)(Cl)Cl)c([N+](=O)[O-])c1 (configuration not stated)	LMNA splice mod inconclusive, ALDH1A1 block 28µM, HTT aggregate inconclusive
CCSc1nc(-c2ccccc2)c(C#N)c(=O)[nH]1	ALDH1A1 block inconclusive, HPGD inh 28µM
CC(C)CC(N=Cc1c(O)c2ccccc2oc1=O)C(=O)O (configuration not stated)	ALDH1A1 block 14µM (no result: LMNA splice mod, HPGD inh)
CCOc1ccc(OCC(=O)Nc2nccs2)cc1	KinaseGlo FLuc 11.2µM (no result: LMNA splice mod, HPGD inh)
Nc1c(C(=O)NCc2cccnc2)sc(=S)n1-c1ccccc1	ALDH1A1 block 8.9µM, HPGD inh 14µM
Cc1nc(SC2CC(=O)N(c3ccc([N+](=O)[O-])cc3)C2=O)nc2c1CCCC2 (configuration not stated)	ALDH1A1 block 1.8µM
CCOC(=O)C(NC(=O)N(C)C)(Nc1sc(C)c(CC)c1C#N)C(F)(F)F (configuration not stated)	ALDH1A1 block inconclusive, HPGD inh 14.1µM
COc1ccc(CNC(=O)c2sc(=S)n(-c3ccc(OC)cc3)c2N)cc1	ALDH1A1 block 19µM, HPGD inh 32µM
Cc1cc(S(=O)(=O)N2CCCOC2CNC(=O)C(=O)NCc2ccco2)ccc1F (configuration not stated)	ALDH1A1 block 10µM (no result: LMNA splice mod, HPGD inh)
Cc1oc(-c2ccccc2)nc1CSc1nc2c(c(=O)[nH]1)CCC2	HPGD inh 4.5µM (no result: HTT ATP protect)
CN1CCN(CCC=C2c3ccccc3Sc3ccc(S(=O)(=O)N(C)C)cc32)CC1	LMNA splice mod inconclusive, ALDH1A1 block inconclusive, HTT aggregate inconclusive
Cc1cnc(C)c(N2CCN(Cc3nc(-c4cccc(F)c4F)oc3C)CC2)n1	none (no result: HPGD inh)
Cc1noc2ncnc(Sc3ccc(Cl)cc3)c12	LMNA splice mod inconclusive, ALDH1A1 block inconclusive, HTT aggregate inconclusive
COc1ccc(S(=O)(=O)Nc2nnc(C(C)(C)C)s2)cc1	ALDH1A1 block 10µM, HPGD inh 10µM
CCN1CCCc2cc(CN(CCN3CCOCC3)C(=S)Nc3ccccc3C)ccc21	LMNA splice mod inconclusive, ALDH1A1 block 22µM (no result: HPGD inh)
CC(C)OC(=O)/C(C#N)=C\c1cccnc1	ALDH1A1 block 8.91µM (no result: HPGD inh)
COc1cc(C(=S)N2CCC(C)CC2)ccc1O	ALDH1A1 block 10µM, HPGD inh 14.1µM
Cc1ccc(-c2nnc(CSc3nc(C)nc4sc(C)c(C)c34)o2)cc1	none
CC1CCN(C(=O)c2ccc(COc3ccccc3Cl)o2)CC1	ALDH1A1 block inconclusive, HPGD inh 16µM, HTT aggregate inconclusive
O=C(CO/N=C/c1ccc(OC(F)F)cc1)NC1CCCCCC1	LMNA splice mod inconclusive (no result: HPGD inh)
CN1C(=O)C(O)(CC(=O)c2cccnc2)c2ccccc21 (configuration not stated)	none
CC(=O)Nc1ccc(C(=O)/C=C/c2ccco2)cc1	ALDH1A1 block inconclusive
O=C(Cc1cccs1)NCc1ccncc1	none
CC(C)OCCCNC(=O)c1ccc(NS(C)(=O)=O)cc1	none
COC(=O)N1CC=CC1(C)C(=O)NCc1ccc(C)o1 (configuration not stated)	ALDH1A1 block inconclusive (no result: LMNA splice mod, HTT aggregate)
COc1ccc(CC(=O)N2CC3(C)CC2CC(C)(C)C3)cc1OC (configuration not stated)	ALDH1A1 block inconclusive
Cc1ccc(NC(=O)CN2CCCN(S(=O)(=O)c3ccc(Br)s3)CC2)cc1	LMNA splice mod inconclusive, ALDH1A1 block 20µM
CCn1cc(CCC(=O)O)c(C)n1	none (no result: HPGD inh)
O=C(Nc1nnc(-c2ccncc2)o1)c1ccccc1	ALDH1A1 block inconclusive, HTT aggregate inconclusive (no result: HPGD inh)
O=C(CN1C2=NCCN2c2ccccc21)c1ccc(Br)cc1	none
Cc1nc2sc3c(c2c(=O)[nH]1)CCCC3	none (no result: LMNA splice mod)
O=C(NCc1cn2ccsc2n1)c1c(F)cccc1Cl	HPGD inh 8.9µM
COc1ccc(C(=O)Oc2ccc(C(=S)N3CCOCC3)cc2)cc1	LMNA splice mod inconclusive, ALDH1A1 block 7.1µM (no result: HPGD inh)
CCN(CC)S(=O)(=O)c1ccc(Cl)c(C(=O)Oc2cccnc2)c1	ALDH1A1 block 14µM
